In PubChem BioAssay AID488847 (NMMLSC, 2010):
Out of some 330,000 compounds screened, about 1,900 (0.58%) were called active. The entries come from a sample that favours actives as a whole. A number with no mark means an inactive call.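 How the source made its calls: active means inhibition of aptamer binding above 40%, roughly 3 SD of noise, on plates passing a quality check; inactive means the rest.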

Each compound was assayed against Beta-adrenergic receptor kinase 1 (Homo sapiens) (UniProt P25098) (assay: compounds blocking aptamer binding on GRK2 – biochemical, human GRK2, bead flow cytometry, HTS, primary screen (AID 488847;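 further: median bead fluorescence of bound FAM aptamer so fluorescent compounds give negative values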)). Details: FAM-aptamer displacement from GRK2, at 10 µM, hits give high values.
Chain of Beta-adrenergic receptor kinase 1 (Homo sapiens) (P25098 whole entry, looked up): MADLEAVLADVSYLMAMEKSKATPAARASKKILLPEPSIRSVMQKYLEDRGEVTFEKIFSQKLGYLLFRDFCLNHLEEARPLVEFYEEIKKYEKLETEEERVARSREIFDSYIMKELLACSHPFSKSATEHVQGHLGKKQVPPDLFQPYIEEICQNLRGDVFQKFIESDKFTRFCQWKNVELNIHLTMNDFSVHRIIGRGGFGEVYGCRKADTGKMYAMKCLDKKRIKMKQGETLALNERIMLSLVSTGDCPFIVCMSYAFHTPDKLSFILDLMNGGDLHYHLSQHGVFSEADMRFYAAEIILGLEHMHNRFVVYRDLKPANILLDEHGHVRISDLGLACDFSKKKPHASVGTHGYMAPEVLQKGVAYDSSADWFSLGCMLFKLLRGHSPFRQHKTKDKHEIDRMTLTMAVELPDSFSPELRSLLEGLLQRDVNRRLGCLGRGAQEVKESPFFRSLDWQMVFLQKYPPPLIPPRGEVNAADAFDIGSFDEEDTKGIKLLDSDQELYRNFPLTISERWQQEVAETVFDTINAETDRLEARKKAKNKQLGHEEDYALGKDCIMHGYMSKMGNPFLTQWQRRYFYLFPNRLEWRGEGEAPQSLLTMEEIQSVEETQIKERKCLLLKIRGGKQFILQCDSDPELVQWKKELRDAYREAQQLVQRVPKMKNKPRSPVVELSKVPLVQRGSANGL

| Compound | inhibition of aptamer binding |
| --- | --- |
| O=C(OCC1O[C@@H](OC(=O)c2cc(O)c(O)c(O)c2)[C@@H](OC(=O)c2cc(O)c(O)c(O)c2)[C@@H](OC(=O)c2cc(O)c(O)c(O)c2)[C@@H]1OC(=O)c1cc(O)c(O)c(O)c1)c1cc(O)c(O)c(O)c1 (some centres not stated) | 1% |
| COc1ccc(Nc2nc(-c3cccnc3)nc3ccccc23)cn1 | 60% (active) |
| COc1ccc(C(=O)NCCNc2ccc([N+](=O)[O-])cn2)cc1 | 45% (active) |
| CSc1nc2ccccc2c(=O)n1Cc1ccc(F)cc1 | 76% (active) |
| Cc1ccc(C(CNC(=O)Nc2cccc(C)c2)N2CCN(C)CC2)cc1 (configuration not stated) | 53% (active) |
| O=C(Oc1ccc2c(c1)CCC2)N1CCOCC1 | 0% |
| COc1ccc(CNC(=O)COc2ccccc2C(=O)c2cnn(-c3ccccc3)c2)cc1OC | 1% |
| CCn1nc(C)c(NC(=O)/C=C/c2ccc(OC)c(COc3ccc(Br)cc3)c2)c1C | 1% |
| COc1cc(OC)c(C2=NOC(C(=O)Nc3c(C)n(C)n(-c4ccccc4)c3=O)C2)cc1Cl (configuration not stated) | 1% |
| CCOC(=O)c1ccc(NC(=O)c2c(NCc3ccccc3)[nH]c(=O)[nH]c2=O)cc1 | 5% |
| COc1ccc(NC(=O)CCS(=O)(=O)c2cc3c(cc2Cl)NC(=O)CO3)cc1OC | 0% |
| CCN1/C(=C\c2ccc3ccccc3[n+]2CC)Sc2cc(C)ccc21 | 96% (active) |
| O=C(N/C(=C/c1ccc(Cl)cc1)C(=O)N1CCCCC1)c1ccco1 | 0% |
| Cc1nc(Nc2ccc(S(=O)(=O)N3CCCC3)cc2)c2nnn(Cc3ccccc3)c2n1 | 0% |
| CCOc1ccc(S(=O)(=O)Nc2cccc(C(=O)NCC3(N4CCCCC4)CCCCC3)c2)cc1 | 0% |
| CCN1/C(=C/c2ccc3ccc(C)cc3[n+]2CC)Sc2ccccc21 | 94% (active) |
| Cc1ccc(OCCNC(=O)CCNS(=O)(=O)c2ccc(Br)cc2)cc1 | 1% |
| CC(C)(C)NC(=O)Cn1nnc(-c2ccccc2Cl)n1 | 2% |
| Fc1ccccc1Cc1ccc(Cl)nn1 | 0% |
| O=C(c1ccc(F)cc1)N1CCCC(C(=O)N2CCCCC2)C1 (configuration not stated) | 1% |
| Cc1ccccc1CN1CCN(CC(=O)NCc2ccccn2)C1=O | 51% (active) |
| CC[C@@H](C)[C@@H]1CN([C@@H](C)CN2CCC[C@H]2CN2C(N)=NC[C@H]2C(C)C)C(=N)N1CCc1ccc(Cl)c(Cl)c1 | 0% |
| CCOC(=O)N1CCN(C(=O)c2ccc(CN(c3ccc(C)c(C)c3)S(C)(=O)=O)cc2)CC1 | 3% |

| Compound | inhibition of aptamer binding |
| --- | --- |
| O=C(CCc1n[nH]c(=O)[nH]c1=O)N/N=C/c1ccc(Br)o1 | 0% |
| COc1ccccc1CNC(=O)c1ccc(CS(=O)(=O)c2ccccc2)o1 | 0% |
| CN(C)c1ccc(NC(=S)N(CCc2ccccc2)C2CC(=O)N(c3c(Cl)cccc3Cl)C2=O)cc1 (configuration not stated) | 1% |
| C=CC1=C(C(=O)O)N2C(=O)[C@@H](NC(=O)/C(=N/OCC(=O)O)c3csc(N)n3)[C@H]2SC1 | 0% |
| O=C(/C=C/c1ccc(N2CCOCC2)cc1)c1ccccc1 | 0% |
| Fc1ccc(CNc2nc3ccccc3n3nnnc23)cc1 | 2% |
| COc1ccccc1N(C)S(=O)(=O)c1ccc(Cl)c(C(=O)Nc2ccncc2)c1 | 0% |
| CC1=CC(C)(C)NC(=S)N1NC(=O)c1ccccc1Cl | 1% |
| O=C(NCc1cccc(Cl)c1)C1CCN(c2nnc(N3CCCC3=O)s2)CC1 | 0% |
| O=C(c1ccccc1)c1ccc(C(=O)N2CCN(c3ccccc3)CC2)cc1 | 1% |
| CCN1C(=O)[C@H]2[C@@H](c3ccc(SC4CCCCC4)c(OC)c3)N[C@@](Cc3ccccc3)(C(=O)OC)[C@H]2C1=O | 0% |
| O=C(CNC(c1ccccc1)c1ccccc1)Nc1ccc(F)cc1 | 1% |
| CCN1C(=O)[C@H]2[C@@H](c3ccc(-c4ccc(OC)cc4)cc3)N[C@@](Cc3ccccc3)(C(=O)OC)[C@H]2C1=O | 43% (active) |
| CCSc1nc(O)c(C(c2cccc(OC)c2)c2c(O)nc(SCC)[nH]c2=O)c(=O)[nH]1 | 9% |
| CS(=O)(=O)c1ccc(-c2nnn(CC(=O)Nc3ccc4c(c3)OCCO4)n2)cc1 | 0% |
| CC(=O)c1ccc(N2CCN(C(=O)CCc3ccccc3)CC2)cc1 | 0% |
| CCC(C)(C(=O)Nc1ccccc1C)N(C(=O)CNC(C)=O)c1ccc(C)cc1 (configuration not stated) | 1% |
| CCOC(=O)CN(C(=O)CN1CCOCC1)c1ccc(Br)cc1 | 0% |
| CCN(CC(=O)NCc1ccc(Cl)cc1)C(=O)c1c(C)noc1C | 0% |
| COc1ccc(Cl)cc1NC(=O)CCS(=O)(=O)c1cc2c(cc1C)NC(=O)CO2 | 80% (active) |
| CCCCn1c(SCC(=O)N2CCOCC2)nc2c1c(=O)n(C)c(=O)n2C | 0% |
| Cc1cccc(C(=O)OCC(=O)Nc2sc3c(c2C#N)CCC3)c1 | 6% |
| COc1cc(OC)cc(C(=O)Nc2nnc(SCC(=O)NCC3CCCO3)s2)c1 (configuration not stated) | 0% |

| Compound | inhibition of aptamer binding |
| --- | --- |
| O=C(CCS(=O)(=O)c1ccc(Br)cc1)NCCc1ccc(Cl)cc1 | 49% (active) |
| O=C(N[C@H]1C/C=C\C(c2ccc(F)cc2)N(Cc2ccccc2)C(=O)C1)OCC1c2ccccc2-c2ccccc21 (some centres not stated) | 0% |
| O=C(OCc1nnc(-c2ccccc2)o1)c1cc(=O)[nH]c2ccccc12 | 3% |
| O=C(CCC(=O)N/N=C/c1ccc(Br)o1)N/N=C/c1ccc(Br)o1 | 13% |
| CCOCCCNC(=O)c1ccc(CS(=O)(=O)c2cccc(C(F)(F)F)c2)o1 | 48% (active) |
| COc1cccc(CN(C)CC(=O)Nc2sc3c(c2C#N)CCC3)c1 | 94% (active) |
| COc1ccc(Cl)cc1NC(=O)COC(=O)c1ccc(Br)o1 | 0% |
| COc1ccc(C(=O)NCCSc2ccccc2C)cc1 | 0% |
| CC(C)CNC(=S)NNC(=O)c1ccccc1OC(F)F | 0% |
| CN(CC(=O)Nc1ccc(C(N)=O)cc1)S(=O)(=O)c1ccc2c(c1)OCCO2 | 0% |
| NC(=O)c1nnsc1-c1ccc(-c2snnc2C(N)=O)cc1 | 1% |
| COc1cc(/C=N/NC(=O)c2ccc(N3CCCC3=O)cc2)ccc1O | 49% (active) |
| Cc1c(NC(=O)C(C)Oc2cccc(Cl)c2)c(=O)n(-c2ccccc2)n1C (configuration not stated) | 0% |
| CC(Sc1cccc[n+]1[O-])C(=O)Nc1cccc(S(=O)(=O)N2CCOCC2)c1 (configuration not stated) | 1% |
| Cc1ccc(S(=O)(=O)N2CCN(CC(=O)N/N=C/c3cc([N+](=O)[O-])ccc3Cl)CC2)cc1 | 0% |
| CCOc1cc2[nH]c(=S)n(Cc3ccc(C(=O)N4CCN(C)CC4)cc3)c(=O)c2cc1OCC | 0% |
| O=C(CN1CCN(S(=O)(=O)c2ccc(Cl)s2)CC1)NCc1ccc(Cl)cc1 | 2% |
| COc1cccc(/C=C(/CC(=O)Nc2ccc(N3CCOCC3)cc2)c2nc3ccccc3s2)c1 | 0% |
| CCn1nc(NC(=O)c2ccco2)c2cc3ccc(C)cc3nc21 | 0% |
| CCOC(=O)c1c(C)[nH]c(C)c1S(=O)(=O)NCCCc1ccco1 | 0% |
| O=C(NCc1ccccc1)[C@H]1C[C@@H]1[C@H](NP(=O)(c1ccccc1)c1ccccc1)c1ccccc1 | 0% |
| NC(=O)c1ccsc1NC(=O)COC(=O)Cc1n[nH]c(=O)c2ccccc12 | 2% |
| O=C(NC1CCCC1)C(c1ccc(N2CCOCC2)cc1)N(C(=O)c1ccco1)c1ccccc1F (configuration not stated) | 1% |

| Compound | inhibition of aptamer binding |
| --- | --- |
| C=CC[C@@H](CC(=O)N[C@@H](CO)Cc1ccccc1)C(=O)N[C@H](COC(=O)[C@H](CC=C)CC(=O)OC(C)(C)C)Cc1ccccc1 | 3% |
| NC(=O)C1CCN(C(=O)c2ccc3c(=O)n(Cc4cccc(Br)c4)c(=S)[nH]c3c2)CC1 | 69% (active) |
| O=C(C1CCCN(S(=O)(=O)c2ccc([N+](=O)[O-])cc2)C1)N1CCCCC1 (configuration not stated) | 53% (active) |
| COC(=O)c1ccc(S(=O)(=O)NCc2ccccc2)n1C | 2% |
| CCOC(=O)c1sc2nc(CSCC(=O)OCc3ccc(C(=O)OC)o3)[nH]c(=O)c2c1C | 2% |
| COCCCNC(=O)CN1CCN(Cc2ccccc2Cl)C1=O | 4% |
| O=C(CNC(=O)c1ccc(Br)o1)Nc1ccccc1 | 1% |
| Cc1cc(C)n(C(=O)c2ccc(S(=O)(=O)N3CCCC3)cc2)n1 | 2% |
| CC1(c2ccccc2)CC(C)(C)N(C(=O)c2cc([N+](=O)[O-])cc([N+](=O)[O-])c2)c2ccccc21 (configuration not stated) | 0% |
| Cc1cc2cc(CNC(=O)c3ccc(S(=O)(=O)N4CCOCC4)cc3)ccc2[nH]1 | 3% |
| COC(=O)N/N=C/c1ccc(/C=N/NC(=O)OC)cc1 | 87% (active) |
| CCOC(=O)c1ccc(S(=O)(=O)N(CCO)Cc2cc3cc(OC)c(OC)cc3[nH]c2=O)cc1 | 0% |
| CC(c1nnc(SCC(=O)Nc2sccc2C#N)n1-c1ccc(Cl)cc1)N(C)C (configuration not stated) | 0% |
| CO/N=C(/CS(=O)(=O)c1ccc(Br)cc1)c1ccc(OC)cc1 | 2% |
| CS(=O)(=O)N1CCN(c2ccc(C(=O)NC3C4CC5CC(C4)CC3C5)cc2[N+](=O)[O-])CC1 (configuration not stated) | 0% |
| CC(NC(=O)c1ccc(N2CCNCC2)c([N+](=O)[O-])c1)C12CC3CC(CC(C3)C1)C2 (configuration not stated) | 0% |
| Cc1cccc(Cn2c(N3CCN(c4ccccc4)CC3)nc3c2c(=O)n(C)c(=O)n3C)c1 | 0% |
| Cc1ccc(C(=O)OCC(=O)N2CC(C)CC(C)C2)cc1S(=O)(=O)N1CCCCC1 (configuration not stated) | 2% |
| COc1ccc(CNc2nc(NCc3ccc(OC)cc3)c3ncn(C4CCCC4)c3n2)cc1 | 0% |
| CCOc1ccc(-n2c(SCC(=O)OC)nc3sc4c(c3c2=O)CCN(C)C4)cc1 | 1% |
| Cc1cc(C(=O)NC2CCN(Cc3ccccc3)CC2)n[nH]1 | 50% (active) |
| CC(=O)C(C)n1cnc2scc(-c3ccc(C)cc3)c2c1=O (configuration not stated) | 1% |
| CCOC(=O)C1CCCN(CCSc2ccc(C)cc2)C1 (configuration not stated) | 0% |
